Compound activity: PubChem, National Center for Advancing Translational Sciences (NCATS)
A selection: hits, their analogues and other compounds. The true share with any hit is near 12%.
BAZ2B inh: BAZ2B (human) inhibition. Q9UIF8. AlphaScreen BAZ2B-H3K14Ac peptide displacement. Potency, µM (series often up to 114 µM), without a hit: at the top dose activity change, negative = inhibition, usual class: inhibitors. actives 4.4% (n = 360,000); further: on the % scale 0 is the no-effect control and ±100 the full control effect; nearly all actives have a fitted effect of over 60% in size
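BAZ2B 50 nM plus b-H3(5-23)K14Ac 50 nM, PBS pH 7.4/0.01% Tween-20, 30 min RT; compound added (max 110 uM), 30 min RT; streptavidin donor/Ni-chelate acceptor beads 10 ug/mL final, 20 min dark; AlphaScreen read.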
PLK1 PBD inh: inhibitors of human PLK1 polo-box domain binding. P53350. Plk1 PBD binding of FITC phosphopeptide, fluorescence polarization. Potency, µM, inactives show max response, negative = inhibition, usual class: inhibitors. actives 2.8% (n = 360,000); further: series mostly up to about 57 µM; on the % scale 0 is the no-effect control and ±100 the full control effect; nearly all actives have a fitted effect of over 65% in size
G9a inh: G9a (human) methyltransferase inhibition. actives 8.8% (n = 350,000). G9a H3K9 monomethylation, AlphaScreen, 2 h. Potency, µM (series often up to 102 µM), for inactives: at the top dose activity, negative = inhibition, usual class: inhibitors; further: on the % scale 0 is the no-effect control and ±100 the full control effect; nearly all actives have a fitted effect of over 75% in size
Target sequence (Q96KQ7 913-1193 limits assumed): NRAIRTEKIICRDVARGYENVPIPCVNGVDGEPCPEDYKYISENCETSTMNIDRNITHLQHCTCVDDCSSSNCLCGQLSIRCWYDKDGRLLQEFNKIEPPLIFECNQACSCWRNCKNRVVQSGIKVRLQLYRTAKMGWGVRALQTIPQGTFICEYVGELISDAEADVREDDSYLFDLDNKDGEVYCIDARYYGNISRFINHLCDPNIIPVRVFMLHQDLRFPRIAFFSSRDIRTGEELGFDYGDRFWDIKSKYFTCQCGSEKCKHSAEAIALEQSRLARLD
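AlphaScreen detection with an anti-monomethyl H3K9 antibody quantified product after a 2 h room-temperature reaction containing 500 nM biotinylated H3K9 peptide, 20 µM SAM and 20 nM enzyme, which had been preincubated 15 min with compound.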
JMJD2A Tudor: blocks the human JMJD2A Tudor domain; O75164; AlphaScreen JMJD2A-Tudor / H3K4me3 peptide binding; Potency, µM (series often up to 114 µM), without a hit: at the highest dose activity change, negative = inhibition, actives largely listed as inhibitors; actives 4.4% (n = 390,000); further: on the % scale 0 is the no-effect control and ±100 the full control effect; nearly all actives have a fitted effect of over 50% in size
Sfp inh: blocks B. subtilis Sfp PPTase activity | Q9F4F7 | Biochemical Sfp PPTase activity, qHTS | Potency, µM, for the others: largest response in the series, negative = inhibition, hits mostly inhibitors | actives 3.5% (n = 310,000) | AID 1490;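 further: the enzyme is Sfp with the accession as filed and its product quenches rhodamine fluorescence; 0% = enzyme reaction without inhibitor and -100% = no enzyme wells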
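Compounds were incubated with enzyme (final 15 nM) for 15 min at room temperature before substrate addition started the reaction. Fluorescence at 525 nm excitation, 598 nm emission was recorded immediately and after 30 minutes.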
HP1b chromo inh: HP1-beta chromodomain-methylated histone interaction inhibition | AlphaScreen HP1-beta / biotin-H3K9me3 peptide binding | Potency, µM (top dose mostly 114 µM), for the others: top-dose activity change, negative = inhibition, actives largely listed as inhibitors | actives 0.56% (n = 390,000) | AID 540317; further: nearly all actives have a fitted effect of over 70% in size
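AlphaScreen: HP1-beta (50 nM) preformed 30 min with biotin-H3(1-18)K9me3 peptide (50 nM) in PBS pH 7.4, 0.01% Tween-20. Compound added for 30 min at RT, then streptavidin donor/nickel chelate acceptor beads (10 ug/mL) for 30 min.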
* hit, by the source's call; ? = inconclusive; nt = no result given; [ ] = another dose, or the depositor's remark. The call rests on the fitted dose curve; in most records, active means well fitted curve in the direction sought with a large enough effect; inconclusive means small, poorly fitted or top-dose-only effect, or another doubt; inactive means no such curve, though single readings can be large; an effect the other way counts as inactive or inconclusive. Potency means the concentration at half of the fitted maximal effect.

SMILES	BAZ2B inh	PLK1 PBD inh	G9a inh	JMJD2A Tudor	Sfp inh	HP1b chromo inh
COc1ccc2nc(NC(=S)NC(=O)c3ccco3)sc2c1	-22%	-8%	12%[59 µM]	0%	?	14%
CCOC(=O)c1c(N)sc2c1CCS(=O)(=O)C2	-4%	27µM*	8.9µM*	?	56µM*	?
C=CCNC(=O)CSCc1ccc(Br)cc1	1%	-14%	nt	1%	18%	30%
O=C(Nc1ccccc1Cl)C1CCCN(S(=O)(=O)c2ccc(-n3cnnn3)cc2)C1 (stereo not given)	3%	-5%	13%[59 µM]	-5%	21%	20%
COc1ccc(N2CCCC2)c(NC(=O)c2ccc(Br)o2)c1	?	-3%	8.9µM*	50µM*	-11%	?
CCN(CC)c1ccc(C(=O)Nc2cccc(F)c2)cc1	-7%	-1%	-13%[59 µM]	-17%	17%	19%
CC(=O)c1ccc(NC(=S)NC(C)c2ccc(Cl)cc2Cl)cc1 (stereo not given)	?	-7%	6%	-27%	4%	10%
